# Test results published in publication PMC7826789 (International Journal of Molecular Sciences, 2021).
structure (smiles),measurement,setting,value
COc1cc(N2CCN(C)CC2)ccc1Nc1ncc2c(n1)N(C)c1ccccc1C(=O)N2 [XMD8-87],Kinases covered,PTK6,PTK6
Cc1cc(NC(=O)c2cccc(NC(=O)/C=C/CN(C)C)c2)ccc1Nc1nccc(-c2cccnc2)n1 [JNK-IN-7],Kinases covered,RIOK2,RIOK2
CCCc1cc(N2CCCN(C)CC2)nc2sc3c(N)ncnc3c12 [BI00604564],Kinases covered,RIOK2,RIOK2
CC1=C(C(=O)Nc2ccc3[nH]ncc3c2)C(c2ccc(Cl)c(Cl)c2)CC(=O)N1 (centres unmarked) [GSK299115A],Kinases covered,ROCK1,ROCK1
CCn1c(-c2nonc2N)nc2cncc(CNC3CCNCC3)c21 [SB-747651A],Kinases covered,ROCK2,ROCK2
same,Kinases covered,RSK,RSK
CCn1c(-c2nonc2N)nc2cncc(C(=O)N3CC[C@H](N)C3)c21.Cl [SB-772077-B],Kinases covered,ROCK2,ROCK2
same,Kinases covered,RPS6KA5,RPS6KA5
same,Kinases covered,RSK1,RSK1
COc1cc(Nc2cnc(C#N)c(O[C@H](C)CN(C)C)n2)ncc1-c1cnn(C)c1 [CCT244747],Kinases covered,RPS6KA1,RPS6KA1
same,Kinases covered,RPS6KA3,RPS6KA3
CCCNC(=O)c1ccc(Nc2ncc(C(F)(F)F)c(Nc3ccccc3C(C)=O)n2)c(Br)c1 [BI00801818],Kinases covered,RSK1,RSK1
same,Kinases covered,RSK2,RSK2
COc1ccc2[nH]c3c4[nH]c5ccc(OC)cc5c4c4c(c3c2c1)C(=O)NC4=O [GW296115X],Kinases covered,RSK3,RSK3
CC(C)N1CC(=O)N(C)c2cnc(Nc3cccc(S(=O)(=O)CCN4CCOCC4)c3)nc21 [BI00009348],Kinases covered,RSK4,RSK4
CCn1cc(-c2ccnc3[nH]c(-c4cccc(CN(C)C)c4)cc23)c(-c2ccc(NC(=O)N(C)C)cc2)n1 [GSK1070916],Kinases covered,SIK,SIK
COc1cc2c(cc1OC)C(=C(Nc1ccccc1)c1cccc(CN)c1)C(=O)N2 [BIBF0846CL],Kinases covered,SNARK,SNARK
